{
  "source": "PubChem BioAssay (NCATS)",
  "note": "Inconclusive results are not listed. A number with no mark means an inactive call. Activity calls are given as the source filed them. Calls follow the shape of the dose curve; as a rule, active = well fitted inhibition curve with a large enough effect; inconclusive = small, poorly fitted or top-dose-only effect; inactive = flat fitted curve, though single readings scatter. % is scaled to controls: 0 for no effect and ±100 for the full control effect; potency is read from the fitted curve at half-maximal effect.",
  "data": [
    {"target": "Ubiquitin carboxyl-terminal hydrolase 1 (Homo sapiens) (UniProt O94782)", "sequence (O94782 whole entry, looked up)": "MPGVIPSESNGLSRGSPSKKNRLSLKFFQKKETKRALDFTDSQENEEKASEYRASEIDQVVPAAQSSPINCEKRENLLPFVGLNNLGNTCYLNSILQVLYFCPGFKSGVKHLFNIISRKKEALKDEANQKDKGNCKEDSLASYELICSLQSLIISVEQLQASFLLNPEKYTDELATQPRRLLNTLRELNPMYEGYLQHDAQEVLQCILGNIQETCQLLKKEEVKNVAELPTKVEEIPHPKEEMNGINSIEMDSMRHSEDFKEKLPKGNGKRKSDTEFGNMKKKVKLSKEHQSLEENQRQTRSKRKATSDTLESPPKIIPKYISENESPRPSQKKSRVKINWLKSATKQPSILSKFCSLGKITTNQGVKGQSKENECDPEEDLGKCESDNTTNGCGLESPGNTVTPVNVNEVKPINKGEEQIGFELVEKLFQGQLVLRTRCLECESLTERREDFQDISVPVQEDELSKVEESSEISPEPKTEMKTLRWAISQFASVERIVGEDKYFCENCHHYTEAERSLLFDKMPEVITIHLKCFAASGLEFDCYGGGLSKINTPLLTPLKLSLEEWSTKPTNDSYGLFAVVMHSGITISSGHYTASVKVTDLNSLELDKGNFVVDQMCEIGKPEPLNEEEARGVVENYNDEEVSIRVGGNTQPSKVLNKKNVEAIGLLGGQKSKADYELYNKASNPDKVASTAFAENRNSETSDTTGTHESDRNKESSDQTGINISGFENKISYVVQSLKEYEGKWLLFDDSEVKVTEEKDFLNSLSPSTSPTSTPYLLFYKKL", "test": "Inhibitors of USP1/UAF1: Pilot qHTS (AID 504865); also: nearly all actives have a fitted effect of over 35% in size;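 as to activity change, negative = inhibition: rhodamine fluorescence freed from ubiquitin-rhodamine substrate followed over time; top concentration of the series differs between compounds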", "conditions": "purified USP1/UAF1, Ub-rhodamine cleavage fluorescence; series mostly up to 114 µM; activity change, negative = inhibition: at the top concentration", "how_it_was_run": "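USP1/UAF1 complex (1nM) preincubated with compound 15 min at room temperature, then Ub-Rho substrate (150nM final) added. Fluorescence read kinetically at 480/540 nm, 6 reads every 60 seconds. Buffer: 50mM HEPES pH 7.8, 0.5mM EDTA, 0.1 mg/ml BSA, 1mM TCEP, 0.01% Tween-20.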", "values": [
      {"molecule": "NCCc1cc(O)c(O)cc1O", "Potency": "50.1 µM (active)"},
      {"molecule": "Cn1c(CCCC(=O)O)nc2cc(N(CCCl)CCCl)ccc21", "activity change, negative = inhibition": "-1.23%"},
      {"molecule": "C[C@]12C/C(=C/O)C(=O)C[C@@H]1CC[C@@H]1[C@@H]2CC[C@@]2(C)[C@H]1CC[C@]2(C)O", "activity change, negative = inhibition": "-9.77%"},
      {"molecule": "CCC(C(N)=O)N1CCCC1=O", "note": "(stereo not given)", "activity change, negative = inhibition": "2.99%"},
      {"molecule": "CC(C)(N)Cc1ccc(Cl)cc1", "activity change, negative = inhibition": "-7.06%"},
      {"molecule": "CCN(CC)CCOC(=O)C(O)(c1ccccc1)c1ccccc1", "activity change, negative = inhibition": "1.73%"},
      {"molecule": "CC(C)(C)NCC(O)c1cc(Cl)c(N)c(Cl)c1", "note": "(stereo not given)", "Potency": "inactive"},
      {"molecule": "CC(C)CC(N(C)C)C1(c2ccc(Cl)cc2)CCC1", "note": "(stereo not given)", "activity change, negative = inhibition": "-8.58%"},
      {"molecule": "CC(=O)Nc1cc([As](=O)(O)O)ccc1O", "activity change, negative = inhibition": "-2.89%"},
      {"molecule": "NP(N)(=O)NC(=O)c1ccc(F)cc1", "activity change, negative = inhibition": "-3.45%"},
      {"molecule": "CN(C)CCc1ccc(O)cc1", "activity change, negative = inhibition": "-9.32%"},
      {"molecule": "O=P1(NCCCl)OCCCN1CCCl", "note": "(stereo not given)", "activity change, negative = inhibition": "-4.34% [at 54.9 µM]"},
      {"molecule": "O=C(NC(O)C(Cl)(Cl)Cl)NC(O)C(Cl)(Cl)Cl", "note": "(stereo not given)", "activity change, negative = inhibition": "-1.51%"},
      {"molecule": "CC[N+]1(C)CCCC(OC(=O)C(O)(c2ccccc2)c2ccccc2)C1", "note": "(stereo not given)", "activity change, negative = inhibition": "1.34%"},
      {"molecule": "C#CCOC(C(=O)OCCN(C)C)(c1ccccc1)c1ccccc1", "activity change, negative = inhibition": "-9.62%"}
    ]}
  ]
}
